# Source: PubChem (several laboratories)
# This is a sample that favours compounds with a hit; in the whole collection about 27% have one here.
# CYP2C19 inh – blocks human cytochrome P450 2C19; P33261; inhibition, % at 5 µM; 21% of 96,000 active; CYP2C19 Supersomes, luciferin-H EGE luminescence, 30 min;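 active means CYP2C19 inhibition above a set limit at 5 µM in the primary screen, cut at about 50% in these data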;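 further: plate controls were negative control wells for no effect and 2.5 mM tranylcypromine positive control for full effect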
# CYP2C19 activ – increases human CYP2C19 enzyme activity; P33261; recombinant CYP2C19, luciferin-H EGE luminescence; stronger effect = higher value; 0 = fully inhibited enzyme, 1 = untreated enzyme; activation factor at 5 µM; 96,000 tested, under 10 active;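 active means activation factor of at least 2 at 5 µM in the primary screen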;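 further: 0 = wells with 2.5 mM tranylcypromine and 1 = vehicle-only wells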
# CYP2C9 act – CYP2C9 (human) activation; 1.4% of 96,000 active; recombinant CYP2C9, luciferin-H conversion, luminescence; stronger effect = higher value; factor 1 = untreated enzyme, 0 = blocked; activation factor at 5 µM; AID 1024; P11712;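 active means activation factor of 2 or more for CYP2C9 at a 5 µM dose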;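 further: 0 = sulfaphenazole-blocked wells and 1 = vehicle-only wells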
# Target sequence (P11712 whole entry, looked up): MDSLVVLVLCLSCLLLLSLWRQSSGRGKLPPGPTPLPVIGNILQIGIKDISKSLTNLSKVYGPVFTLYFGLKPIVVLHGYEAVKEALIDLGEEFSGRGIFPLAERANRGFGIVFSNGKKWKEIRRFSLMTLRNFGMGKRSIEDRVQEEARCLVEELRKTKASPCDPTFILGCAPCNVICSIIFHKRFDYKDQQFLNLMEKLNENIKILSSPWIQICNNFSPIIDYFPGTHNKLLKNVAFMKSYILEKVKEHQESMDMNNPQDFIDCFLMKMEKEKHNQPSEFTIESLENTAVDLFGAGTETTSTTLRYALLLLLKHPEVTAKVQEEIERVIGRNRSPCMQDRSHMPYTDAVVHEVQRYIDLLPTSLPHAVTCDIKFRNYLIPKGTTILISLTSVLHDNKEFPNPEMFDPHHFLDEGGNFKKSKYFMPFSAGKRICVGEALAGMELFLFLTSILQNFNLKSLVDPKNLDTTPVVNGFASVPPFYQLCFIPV
# CYP2C9 inhib – human CYP2C9 inhibition. 20% of 96,000 active. CYP2C9 Supersomes, luciferin-H conversion, luminescence. inhibition, % at 5 µM. AID 777;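 active means blocking of liver enzyme CYP2C9 beyond about 50% at 5 µM, limit read from the data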
# sEH inhibitor – inhibitors of human soluble epoxide hydrolase. 0.34% of 91,000 active. AID 707. recombinant human sEH enzymatic activity assay. inhibition, % at 2 µM; in the data active means inhibition above about 80%
# sEH act – activators of human soluble epoxide hydrolase. 0.04% of 91,000 active. activation, % at 2 µM. purified human sEH enzymatic activity, activator screen. P34913; in the data active means activation above about 37%
# Numbers without * were called inactive; / = no result given.
SMILES,CYP2C19 inh,CYP2C19 activ,CYP2C9 act,CYP2C9 inhib,sEH inhibitor,sEH act
Cc1csc(NC(=O)CSc2nc3sc(C)c(C)c3c(=O)[nH]2)n1,12,0.9,0.1,86*,8,-8
C=C(c1ccc(OCCO)cc1)c1ccc(OCCO)cc1,28,0.7,0.7,33,9,-6
FC(F)(F)c1cccc(-n2cccc2/C=N/n2cnnc2)c1,44,0.6,0.8,20,-10,10
Cc1cc(N(C)C)c(C#N)c(NCc2ccccc2)n1,34,0.7,0.6,36,/,/
Cc1ccc(C(=O)NCC(C)(C)O)cc1,/,/,/,/,-8,3
Cc1ccc(C)c(NC(=O)CN(C)C(=O)CCN2C(=O)c3ccccc3C2=O)c1,8,0.9,0.9,8,-11,12
COc1cccc(-c2csc(N3CCN(C(=O)Nc4ccc(F)cc4)CC3)n2)c1,/,/,/,/,17,-16
COC(=O)c1nn2c(C(F)(F)F)cc(-c3ccc(Br)o3)nc2c1Br,5,0.9,0.8,22,-8,7
CN(CC(=O)OCC(=O)Nc1ccccc1)S(=O)(=O)c1ccc(Cl)cc1,32,0.7,0.5,49,-7,6
CCOc1ccccc1NC(=O)c1cccc(NC(=O)c2ccco2)c1,76*,0.2,1.9,-91,-24,24
CCOC(=O)c1c(C)c(C(=O)NCCCOC(C)C)c(C)n1C,40,0.6,1.5,-48,/,/
Cc1ccc(-c2cc(C(=O)NC3=NCCS3)c3cc(Br)ccc3n2)o1,52*,0.5,0.8,20,3,-3
O=C1CC(=O)C(n2cncn2)C(c2ccc(Cl)cc2)C1 (stereo unspecified),6,0.9,0.9,10,-6,4
CS(=O)(=O)N(CC(=O)Nc1ccc2c(c1)OCCO2)Cc1ccccc1,28,0.7,0.7,28,2,-1
CSc1nncc(=O)[nH]1,-9,1.1,1.1,-13,-3,3
Cc1onc(-c2ccccc2)c1C(=O)NCc1ccc2c(c1)OCO2,92*,0.1,0.4,57*,/,/
COc1ccc(CNCc2cc3c(C(C)(C)C)nn(-c4ccccc4)c3[nH]c2=O)cc1,41,0.6,0.4,59*,-2,4
CC(C)c1ccc(-c2nc(N3CCOCC3)[nH]c(=O)c2C#N)cc1,8,0.9,0.9,11,-22,17
COc1ccc(CN(Cc2cc3cc4c(cc3[nH]c2=O)OCO4)C(=O)NC2CCCCC2)cc1,-3,1,0.1,90*,8,-6
O=c1cc(NCc2ccco2)c2ccccc2o1,45,0.6,0.9,11,-2,0
O=C(Oc1cccc2c(OC(=O)N3CCCC3)cccc12)N1CCCC1,/,/,/,/,9,-7
CCC(Oc1ccccc1)C(=O)N1CCN(CC)CC1 (stereo unspecified),-1,1,1,3,-11,9
C=CCSc1nnc(-c2ccccc2NC(=O)CC)c(=O)[nH]1,-5,1.1,0.5,52*,3,-8
CCOc1c(Br)ccc2c1sc1nc[nH]c(=O)c12,98*,0,1.1,-6,0,0
O=c1[nH]c(=O)n(Cc2ccco2)c2c1C(C(F)(F)F)(C(F)(F)F)N=C(CCc1ccccc1)N2,22,0.8,0.3,68*,-9,8
SMILES,CYP2C19 inh,CYP2C19 activ,CYP2C9 act,CYP2C9 inhib,sEH inhibitor,sEH act
O=C(OCN1C(=O)c2ccccc2C1=O)c1cccs1,14,0.9,1.2,-22,7,-8
Cn1c(C(=O)OC(C(=O)NCc2ccco2)c2ccncc2)cc2sccc21 (stereo unspecified),98*,0,0.1,90*,6,-4
COc1cccc(NC(=O)CSCC(=O)O)c1,12,0.9,0.9,12,-10,8
CC1(C)CC(=O)C(C(=O)CCCCC(=O)C2C(=O)CC(C)(C)CC2=O)C(=O)C1,-12,1.1,1.2,-19,/,/
Cc1cc(N2CCN(c3ccccc3Cl)CC2)n2cc(-c3ccccc3)nc2n1,8,0.9,0.4,58*,-4,2
c1ccc(-c2nnc(CSc3nc4ccccc4[nH]3)o2)cc1,90*,0.1,0.3,67*,/,/
CSc1nnc(Nc2ccccc2C)s1,68*,0.3,0.7,26,13,-12
COC(=O)c1ccccc1NC(=O)N1c2ccccc2CC1C (stereo unspecified),12,0.9,0.8,22,5,-1
CCOC(=O)CSc1nc2ccccc2c(=O)n1C,/,/,/,/,12,-12
COC1(OC)N=C(N)C2(C#N)C(c3ccc(F)cc3)C12C#N (stereo unspecified),52*,0.5,0.9,10,/,/
Cc1ccc(NC2=Nc3ccccc3CC2)cc1,84*,0.2,0.6,38,-19,22
O=c1[nH]c2ccccc2nc1Cc1ccccc1,56*,0.4,0.9,6,-6,6
COc1ccc(NC(=O)OC(CN2CCCCC2)C(F)(F)F)cc1 (stereo unspecified),48,0.5,0.4,64*,-18,17
CC1(C)CC(=O)C2=C(C1)N(Cc1cccnc1)C(=O)C2(NC(=O)c1cccnc1)C(F)(F)F (stereo unspecified),1,1,1,-4,0,0
COc1ccccc1/C=C/CN1CCN(c2ccccc2)CC1,82*,0.2,1.2,-16,-2,6
C=CCOc1ccc(CNc2nccs2)cc1OC,/,/,/,/,4,2
CC(=O)Nc1cc(NC(C)=O)cc(C(=O)OCC(=O)N2CC(C)OC(C)C2)c1 (stereo unspecified),-10,1.1,0.9,6,-10,8
Cc1ccc(NC(=O)N2CCC(C(=O)NCc3ccccc3)CC2)cc1,/,/,/,/,6,-8
CC(c1nnnn1C(C)(C)C)N(Cc1cccnc1)Cc1ccccc1Cl (stereo unspecified),99*,0,0.4,57*,7,-5
O=C(Cn1c(C(F)(F)F)nc2ccccc21)c1ccc(F)cc1,47,0.5,0.7,31,16,-11
NC(=O)C1CCN(C(=O)c2ccc(Oc3ccccc3)cc2)CC1,13,0.9,0.4,56*,-4,6
Cc1cc(/C=N\O)c(C)n1-c1ccncc1,14,0.9,1.1,-14,3,-1
CC(NC(=O)C1CC2CCCC(C1)C2=O)c1ccccc1 (stereo unspecified),10,0.9,1.1,-9,-2,7
COC(=O)c1ccc(CSc2nc(N3CCOCC3)c3c(c2C#N)CC(C)(C)OC3)o1,69*,0.3,0,98*,-6,6
CCCCn1c(-c2csc3c2CCCC3)n[nH]c1=S,70*,0.3,0.1,89*,25,-24
CC(c1ccccc1)C1C(C#N)=C(N)SC(N)=C1C#N (stereo unspecified),93*,0.1,1,-1,13,-12
c1csc(-c2nn3c(-c4ccncc4)nnc3s2)c1,36,0.6,0.7,32,/,/
